# Source: PubChem BioAssay
# Hits are enriched below; roughly 11% of the tested compounds scored in any of these assays.
# ALDH1A1 block – qHTS Assay for Inhibitors of Aldehyde Dehydrogenase 1 (ALDH1A1); Aldehyde dehydrogenase 1A1 (Homo sapiens), P00352; Potency, µM (highest dose often 75.3 µM), for the others: at the top dose activity, negative = inhibition, actives largely listed as inhibitors; AID 1030, 2008; Purified ALDH1A1, NADH fluorescence, propionaldehyde substrate; 220,000 tested, 7.3% active;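 note: potency is the fitted concentration of half-maximal effect; plate controls were no enzyme wells and a reference inhibitor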
# HPGD inh – qHTS Assay for Inhibitors of HPGD (15-Hydroxyprostaglandin Dehydrogenase); purified HPGD, NADH fluorescence kinetic, PGE2 substrate; 15-hydroxyprostaglandin dehydrogenase [NAD(+)] (Homo sapiens), P15428; Potency, µM, without a hit: at the top dose activity change, negative = inhibition, actives largely listed as inhibitors; 150,000 tested, 4.3% active; note: potency is the fitted concentration of half-maximal effect
# Target sequence (P15428 whole entry, looked up): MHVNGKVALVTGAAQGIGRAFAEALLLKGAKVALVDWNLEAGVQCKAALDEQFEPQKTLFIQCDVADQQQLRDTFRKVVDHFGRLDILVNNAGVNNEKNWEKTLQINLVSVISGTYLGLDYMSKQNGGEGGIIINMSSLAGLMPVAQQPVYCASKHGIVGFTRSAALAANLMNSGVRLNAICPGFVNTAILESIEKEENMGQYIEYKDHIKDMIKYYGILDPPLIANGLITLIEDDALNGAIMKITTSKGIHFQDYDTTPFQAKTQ
#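 NADH formation kinetics: reaction with 30 uM PGE2 and 1 mM NAD+ (final), 20 nM enzyme, Tris-HCl pH 8 with Tween 20, after 15 min compound preincubation at room temperature. Fluorescence change, last versus first of five reads.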
# JMJD2E inh – qHTS Assay for Inhibitors of Human Jumonji Domain Containing 2E (JMJD2E). Potency, µM (top dose mostly 57.1 µM), for the others: at the highest dose activity change, negative = inhibition, most hits filed as inhibitors. AID 2147, 2009. Lysine-specific demethylase 4E (Homo sapiens), B2RXH2. 230,000 tested, 1.6% active. JMJD2E catalytic domain, FDH-coupled NADH fluorescence (FDH is formaldehyde dehydrogenase);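 note: potency is the fitted concentration of half-maximal effect; 0% = wells with enzyme and -100% = buffer wells without enzyme; nearly all actives have a fitted effect of over 50% in size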
# Target sequence (B2RXH2 1-337 limits assumed): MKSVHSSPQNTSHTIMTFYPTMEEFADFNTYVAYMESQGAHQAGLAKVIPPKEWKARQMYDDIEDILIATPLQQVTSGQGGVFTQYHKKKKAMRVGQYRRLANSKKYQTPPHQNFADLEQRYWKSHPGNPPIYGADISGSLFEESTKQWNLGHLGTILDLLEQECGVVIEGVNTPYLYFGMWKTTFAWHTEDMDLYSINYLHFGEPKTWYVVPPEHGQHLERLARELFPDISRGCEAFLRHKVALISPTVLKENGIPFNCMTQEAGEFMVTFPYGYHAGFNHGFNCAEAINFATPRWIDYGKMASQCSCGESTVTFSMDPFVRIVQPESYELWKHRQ
# PNC inhibitor – High Content Assay for Compounds that inhibit the Assembly of the Perinucleolar Compartment; AID 2417, 2010; PC3M PTB-GFP, PNC prevalence imaging, 16 h; hits give low values; activity change (PNC), negative = inhibition, % at 10 µM; 140,000 tested, 3.1% active;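 active = readout at or below -70, meaning at least 70% loss of cells showing the perinucleolar compartment, a nuclear body marking cancer cells; inconclusive = readout between -30 and a set limit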;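 note: plate controls were DMSO wells for no effect and camptothecin positive control wells for full effect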
#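 PC3M cells stably expressing PTB-GFP, 750–1000 cells/well, treated 16 h at 37 °C with compound (23 nl of library stock), in duplicate. After paraformaldehyde fixation and Hoechst stain, imaged at 20x; PNC prevalence scored by image analysis.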
# The depositor's hits bear a star; ? = inconclusive; nt = no result given; ! = not active in a repeat; [ ] = another dose, or the depositor's remark. Unless noted, calls come from the whole dose curve; as a rule, active = well fitted inhibition curve with a large enough effect (not every such curve was filed as active); inconclusive = small, poorly fitted or top-dose-only effect, or another doubt; inactive = no such curve, though single readings can be large or run the other way. Unless noted, % is set by controls: 0 for no effect and ±100 for the full control effect.
SMILES,ALDH1A1 block,HPGD inh,JMJD2E inh,PNC inhibitor
CC[C@H](C)[C@H](NC(N)=O)C(=O)Nc1ccccc1F,7.6%,nt,1.9%,nt
COc1ccc(/C=C/C(=O)OCC(=O)NCC2CCCO2)cc1 (stereo unspecified),?,-22.2%,-28.3%,-81.6*
O=C(CC1OC(=O)c2ccccc21)Nc1ccccc1N1CCOCC1 (stereo unspecified),-6.9%,-2.7%,0.4%,?
O=c1c2cc(-c3ccccc3)sc2ncn1-n1cccc1,9.4%,-4.8%,-4.4%,-1.3
CC(C)(C)C1CCc2c(C(=O)NNC(=O)CCCC(=O)O)csc2C1 (stereo unspecified),-3.1%,-3.5%,-3.2%,27.5
CC(OC(=O)c1nsc(Cl)c1Cl)C(=O)NCc1ccc2c(c1)OCO2 (stereo unspecified),?,?,9.2%,91.5
COc1cc2c(cc1OC)C(c1ccccc1)CN(C)CC2 (stereo unspecified),-7.1%,-6.3%,1.6%,nt
N#Cc1ccccc1NC(=O)Nc1ccc(Cl)cc1,?,-14.3%,?,-109.4*
NC(Cc1cc(I)c(Oc2cc(I)c(O)c(I)c2)c(I)c1)C(=O)O (stereo unspecified),15.8µM*,-17.3%,12.6%,nt
Cc1ccc(C(=O)N/C(=C/c2ccccc2)C(=O)NCC2CCCO2)cc1 (stereo unspecified),8.0%,nt,2.1%,nt
CCc1ccccc1NC(=O)CN1C(=O)C2CCCN2c2ncc(Cl)cc21 (stereo unspecified),17.8µM*,-9.8%,-6.6%,?
CC(C)C1Nc2ccc(S(N)(=O)=O)cc2C2C=CCC21 (stereo unspecified),20µM*,-27.3%,-26.2%,?
Cc1c(C=O)c(Cl)n(C)c(=O)c1C#N,-9.3%,nt,20µM*,nt
CCOc1ccccc1Nc1cc(C)nc2nnnn12,?,nt,-2.3%,nt
Cc1cc(C(=O)N/N=C/c2ccncc2)c(C)o1,nt,nt,6.4%,nt
CC(OC(=O)c1cccnc1)C(=O)NCc1ccc2c(c1)OCO2 (stereo unspecified),-1.0%,nt,-6.2%,20.5
C=C1c2cccc(O)c2C(O)=C2C(=O)[C@@]3(O)C(O)=C(C(N)=O)C(=O)[C@@H](N(C)C)[C@@H]3[C@@H](O)[C@H]12,5.9%[20.9 µM],10µM*,?,nt
O=c1[nH]n2c(=O)c3c([nH]c2c1N=Nc1cccc(Cl)c1)CCC3,?,7.08µM*,-4.0%,?
COc1ccc(C(=O)NCC(=O)OCC(=O)Nc2cc([N+](=O)[O-])ccc2F)cc1,1.58µM*,nt,4.5%,nt
Cc1cc(C(=O)Cn2c(CO)nc3ccccc32)c(C)n1C,nt,nt,-3.1%,nt
Clc1cccc(N/N=C/c2ccc(N3CCOCC3)cc2)c1,?,?,-2.9%,19.3
COc1ccc2cc1Oc1ccc(cc1)CC1c3cc(c(OC)cc3CCN1C)Oc1c(OC)c(OC)cc3c1C(C2)N(C)CC3 (stereo unspecified),6.0%,-13.9%,-9.4%,nt
CC(C)(C)NC(=O)C1CCN(c2ccc(S(=O)(=O)N3CCOCC3)cc2Cl)CC1,-2.5%,nt,12.8%,nt
Cn1c(=O)c2c(nc(SCCN3CCOCC3)n2Cc2cccc3ccccc23)n(C)c1=O,22.4µM*,-7.3%,1.9%,12.8
O=C(O)CSc1c(-c2ccccc2)[nH]c2ccccc12,?,-15.9%,-2.4%,-84.7*
SMILES,ALDH1A1 block,HPGD inh,JMJD2E inh,PNC inhibitor
CCOC(=O)C1CCCN(C(=O)COc2ccc(S(=O)(=O)N(CC)c3ccccc3)cc2)C1 (stereo unspecified),-8.9%,nt,8.5%,nt
COc1ccc(C(=O)c2c[nH]c(C(=O)N=CN(C)C)c2)cc1,2.4%,nt,-6.7%,nt
CCOC(=O)c1ccc(CC(=O)c2ccc(O)cc2O)o1,?,-12.0%,-20.1%,?
O=C(CN1CCN(CCO)CC1)Nc1ccccc1,?,-12.9%,1.8%,-100.0*
CN(C(=O)CSc1ccccc1C(=O)O)C1CCCCC1,3.16µM*,-5.9%,3.6%,31.6
CCCn1nnnc1SCC(=O)c1ccc2c(c1)OCCO2,3.16µM*,-24.0%,-2.8%,?
COCCNC(=O)c1ccccc1NC(=O)CSc1ccc(C)cc1,5.7%,nt,-28.0%,nt
O=c1cc(O)n(-c2ccc(F)cc2)c(=S)[nH]1,3.8%,28.2µM*,-6.8%,-18.4
COc1ccc(CCNCC(=O)Nc2ccc(C)c(S(=O)(=O)N(C)C)c2)cc1OC,15.8µM*,nt,?,nt
CO/N=C/c1ccc(Sc2ccccc2)c([N+](=O)[O-])c1,-9.2%,-8.4%,-5.5%,45.7
O=C(Nc1ccc(Cl)cc1)N1CCN(c2ccccc2)CC1,1.6%,4.7%,2.3%,?
CC[N+](CC)(CCO)CCCN1C(=O)C2CC=C(Cl)CC2C1=O (stereo unspecified),0.5%,-9.4%,3.3%,-80.9*
CCCCC[C@H](O)/C=C/[C@@H]1[C@@H](C/C=C\CCCC(=O)O)[C@@H](O)C[C@@H]1O,?,-15.5%,1.4%,nt
COc1ccc(Cl)cc1-c1n[nH]c(=S)n1C1CCCCC1,5.1%,10µM*,-7.4%,43.6
COc1ccc(C(=O)NC(=S)Nc2cccnc2)cc1[N+](=O)[O-],22.4µM*,nt,-3.1%,nt
CC1(C)CC(=O)C(c2c[nH]c3ccccc23)C(=O)C1,20µM*,nt,6.6%,nt
O=S(=O)(NC(=NCCc1ccc(Cl)cc1)c1ccccc1Cl)c1cccs1,-10.4%,nt,2.0%,nt
O=C(Nc1cccc(F)c1)N1CCC2(CCNCC2)CC1,?,1.9%,nt,nt
CC(=O)c1ccc(NC(=O)CSc2nnc(Cc3cccn3C)n2-c2ccc(F)cc2)cc1,12.6µM*,1.0%,0.8%,?
Cc1ccc(SCc2[nH]nc3c2C(c2ccc(C)o2)C(C#N)=C(N)O3)cc1 (stereo unspecified),?,?,?,10.4
COC(=O)[C@H](COC(C)(C)C)NC(=O)O[C@@H]1C(=O)c2cc(Br)ccc2O[C@H]1c1cccc(OC)c1,10.9%,-8.8%,7.2%,nt
Cc1[nH]n(C)c(=O)c1[N+](=O)[O-],nt,nt,-5.5%,nt
CC1(C)CC(=O)C(C(C2=C(O)CC(C)(C)CC2=O)c2ccc(O)c([N+](=O)[O-])c2)=C(O)C1,?,nt,-13.3%,nt
Cc1ccc(S(=O)(=O)N2CCOCC2)cc1C(=O)NNC(=O)c1ccoc1C,?,nt,-18.8%,nt
CCOC(=O)c1c(NC(=O)Cn2cnc([N+](=O)[O-])n2)sc(C)c1C,31.6µM*,nt,-2.5%,nt
Cc1cccc(NC(=S)NC(=O)CCc2ccccc2)c1C,12.6µM*,-28.0%,-5.0%,26.6
O=S(=O)(Nc1ccc(S(=O)(=O)N2CCCCC2)cc1)c1cccs1,12.6µM*,9.5%,4.6%,-102.1*
Cc1cccc(-c2ncc(S(=O)(=O)C(C)(C)C)c(N)n2)c1,nt,nt,4.8%,nt
